Source: PubChem BioAssay AID720553 (National Center for Advancing Translational Sciences (NCATS), 2013)
Among all 340,000 compounds or so, about 3,300 (0.97%) were called active. Shown is part of a subset that was picked to be rich in actives. A number with no mark means an inactive call.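 The calls were made as follows: active = maximum activity change below -70%; inconclusive = maximum activity change from -70% to -50%; inactive = maximum activity change above -50%.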

tested on: Potassium voltage-gated channel subfamily H member 2, brain isoform KCNH2 3.1 (human); test: qHTS for Inhibitors of KCHN2 3.1: Mutant qHTS; conditions: U2OS KCNH2 3.1, thallium flux FluxOr; stronger effect = lower value
Outline: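 Channel expression came from 3.1 mutant virus (1.77 x 10^8 /mL) applied to suspended U2OS cells for 4 h. Flux was tracked with FluxOr dye plus Red40 quencher, and kinetic rate constants normalized to controls.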
% is scaled to controls: 0 for no effect and ±100 for the full control effect.

Structure (SMILES) | activity change
O=C(OCc1cn([C@H]2C[C@H](c3ccccc3)N(C(=O)c3cccs3)C[C@@H]2O)nn1)c1ccccc1 | -26.8%
CNC(=O)NC(=O)C(C)N1CCN(C/C=C/c2ccccc2)CC1 (stereo unspecified) | -32.3%
CCOc1ccc(C2c3[nH]c4ccccc4c3CCN2Cc2cn(CC)nc2C)cc1 (stereo unspecified) | -7.11%
CCCCNC(=O)CSc1nc2n[nH]c(C)c2c(=N)n1-c1cccc(Cl)c1C | -75.1% (active)
CSc1ncnc2c1ncn2CCCNCC(C)c1ccccc1 (stereo unspecified) | 6.46%
COC(=O)c1ccc(CN2CCN(CCCc3ccccc3)C(CCO)C2)cc1 (stereo unspecified) | -48.5%
CCCNC(=O)c1ccc(N2CCC3(CC2)CC(c2cccc(Br)c2)=NO3)c(NC(=O)c2ccco2)c1 | -83.4% (active)
Cc1cc(N/N=C/c2ccccc2F)c2ccccc2n1 | -142% (active)
COc1ccc(Cl)cc1NC(=O)CN(C)C(=O)c1cn(-c2ccccc2)nc1-c1cccs1 | -9.77%
O=C(c1ncn2c1c(=O)[nH]c1ccccc12)N1CCc2ccccc2C1 | -7.26%
COc1ccc([C@H]2N[C@]3(CCCN(Cc4ccco4)C3=O)[C@H]3C(=O)N(C)C(=O)[C@@H]23)cc1 | -5.99%
CCC1NC(=O)c2cccnc2-n2c1nc1ccc(C)cc1c2=O (stereo unspecified) | -12%
COc1ccc(-c2ccc3[nH]c4c(c3c2)CCN2C[C@H]3[C@H](C)ON(C)[C@H]3C[C@@H]42)cc1 | -3.51%
CC[C@]1(C(=O)OC)[C@H]2C(=O)N(Cc3ccccc3)C(=O)[C@H]2[C@H]2CN=C(SCc3ccc(Cl)cc3)N21 | -98.8% (active)
O=C(NC1CCN(Cc2ccccc2)CC1)c1ccc(Oc2cc(Cl)cc(Cl)c2)o1 | -84.5% (active)
COc1ccc(-c2ccc(CN3C(CC(C)C)C(=O)N(Cc4cn(CC5CCCCC5)nn4)CCS3(=O)=O)cc2)cn1 (stereo unspecified) | -18%
Cc1ccc2sc(N(CCN(C)C)C(=O)/C=C/c3cccs3)nc2c1C | -90.5% (active)
C[C@H]1CN([C@@H](C)CO)C(=O)c2cc(-c3cccc(F)c3)cnc2O[C@@H]1CN(C)S(C)(=O)=O | 8.27%
Cc1cc(C)c2c(=O)n3c(nc2c1)C(CC(C)C)NC(=O)c1cc2ccccc2cc1-3 (stereo unspecified) | -30.6%

Structure (SMILES) | activity change
CCCCCCNC(=O)O[C@]12C[C@@H](C(=O)OC)[C@@H](C(=O)OC)C[C@@]1(O)CN(S(=O)(=O)c1ccc(C)cc1)C2 | -9.12%
CCn1c(-c2cccnc2Cl)nc2cc(C)c(C)cc21 | 1.97%
CCN(C(=O)COC(=O)Cc1c(F)cccc1Cl)c1c(N)n(Cc2ccccc2)c(=O)[nH]c1=O | -102% (active)
O=C(Nc1ccc(C(=O)O)cc1)/C(=C/c1ccc([N+](=O)[O-])cc1)NC(=O)c1ccccc1 | 0.484%
CCOC(=O)CC1C(=O)NCCN1C(=O)COc1ccc(Br)cc1C (stereo unspecified) | 3.78%
N#CCCC(C#N)(c1cccnc1)N1CCOCC1 (stereo unspecified) | 7.47%
C=CCNC(=O)/C(=C\c1cccc([N+](=O)[O-])c1)NC(=O)c1ccccc1 | -8.85%
CC1=C(N2CCN(c3ncccn3)CC2)CCC1=O | -6.3%
O=C(NCCOc1ccccc1)N1[C@H]2CC[C@@H]1C=C(c1ccc(F)cc1OCc1ccccc1)C2 | -21.8%
COc1ccc(-c2ccc(CN3C(CC(C)C)C(=O)N(Cc4cn(CC5CCCCC5)nn4)CCS3(=O)=O)cc2)cc1 (stereo unspecified) | -16.5%
CC1(C)CN(Cc2cccnc2)C(=O)[C@H]1CC(=O)Nc1ccc(Br)cc1 | -12%
CCOCCc1nn2c(=O)cc(CSCC(=O)Nc3cccc(C)c3C)nc2s1 | 4.66%
O=C(Nc1c(-c2ccccc2)nc2c(Br)cc(Br)cn12)c1ccco1 | -72.2% (active)
COC(=O)C[C@H]1C[C@@H]2c3cc(N(C)C)ccc3O[C@@H]2[C@H](CO)O1 | 2.06%
CCN(CC)CCNC(=O)c1ccc(NC(=O)c2cc(-c3ccncc3)nc3ccccc23)cc1 | 4.76%
C[C@H]1CN(c2ccc(Br)cc2)C(=O)[C@@H]1CC(=O)Nc1ccc(Br)cc1 | 0.444%
OCCC1CN(Cc2ccc(Oc3ncccn3)cc2)CCN1CCc1ccccc1 (stereo unspecified) | -3.13%
CCn1c(SCC(=O)N2CCCC2=O)nc2ccccc21 | 9.56%
Cc1ccc(NC(=O)c2ccc(Oc3ncccn3)cc2)cc1 | 10.8%

Structure (SMILES) | activity change
COc1ccc(NC(=O)CN(C)C(=O)c2cccc(S(=O)(=O)N3CCN(c4ccccc4)CC3)c2)cc1 | -101% (active)
CN(C)C(CNC(=O)c1cc(Br)c(Br)s1)c1ccco1 (stereo unspecified) | -1.59%
O=C(CN1CCN(C(=O)c2ccco2)CC1)Nc1ccc2c(c1)OCO2 | 0.979%
COCCn1c(SCC(=O)Nc2ccc(F)cc2F)nc2c(c1=O)SCC2 | -5.38%
O=S(=O)(Nc1ccccc1Br)c1cccs1 | 8.03%
Cc1c(NC(=O)COC(=O)/C=C/c2cccc(F)c2)c(=O)n(-c2ccccc2)n1C | 1.3%
CSCCC(NC(=O)COc1ccccc1)C(=O)OCCOc1ccc(Br)cc1 (stereo unspecified) | -21.4%
O=C(OCc1ccccc1)N1CCC2CC1c1ccc(-c3ccc4c(c3)OCO4)cc12 (stereo unspecified) | 6.28%
CC(=O)c1ccc(NC(=O)N[C@@H](Cc2ccccc2)C(=O)O)cc1 | 0.757%
CCOC(=O)Cn1c(=O)n(Cc2ccc(OC)cc2)c(=O)c2cccnc21 | -6.36%
COc1ccc(C(=O)NC2CC2)cc1OC1CCN(C/C=C/c2ccccc2)CC1 | -96.9% (active)
C#CCOCCOCCOCCNc1nc(N2CCN(C(=O)[C@H](Cc3ccc(O)cc3)n3cc(C(N)CC(C)C)nn3)CC2)nc(N2CCN(C(=O)[C@H](CCC(=O)O)n3cc(C(N)[C@H](C)CC)nn3)CC2)n1 (stereo partly specified) | -84.4% (active)
O=C1OCCC1=COCCCCOC=C1CCOC1=O | 5.66%
O=C(Oc1ccc(Br)cc1C(=S)N1CCOCC1)c1cccc([N+](=O)[O-])c1 | -8.06%
O=C(O)C1CCCN1c1nc(Cl)ccc1[N+](=O)[O-] (stereo unspecified) | -2.11%
Cn1c(=O)c(=O)n(C)c2cc(S(=O)(=O)CCC(=O)N3CCCCC3)ccc21 | -86.6% (active)
C=CCn1c(SCC(=O)NC23CC4CC(CC(C4)C2)C3)nc(O)cc1=O | 30.9%
C/C(COc1ccccc1)=N\NC(=O)c1nnn(-c2nonc2N)c1-c1ccc(C)cc1 | 1.24%
